Data from PubChem BioAssay (Tox21).
Results filed as inconclusive are left out. Where a call stands in place of a potency, no number is given. Activity calls are given as the source filed them. Unless noted, calls come from the whole dose curve; as a rule, active = well fitted curve in the direction sought with a large enough effect in the repeat runs; inconclusive = weak or mixed curves; inactive = no such curve, though single readings can be large; an effect the other way counts as inactive or inconclusive.

What was measured:
[1] = qHTS assay to identify small molecule agonists of the peroxisome proliferator-activated receptor delta (PPARd) signaling pathway - cell viability counter screen (AID 743211); note: nearly all actives have a fitted effect of over 55% in size; note: potency is the fitted concentration of half-maximal effect
Summary of the method: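 Counter screen for cytotoxicity run in parallel with the PPARd reporter screen. Beta-lactamase reporter HEK293H cells exposed to compounds 17 h; ATP-based CellTiter-Glo luminescence quantified viability.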

[2] = target: Peroxisome proliferator-activated receptor delta (Homo sapiens) (UniProt Q03181); test: qHTS assay to identify small molecule agonists of the peroxisome proliferator-activated receptor delta (PPARd) signaling pathway (AID 743212; calls by dose curve)
Sequence of Peroxisome proliferator-activated receptor delta (Homo sapiens) (Q03181 whole entry, looked up): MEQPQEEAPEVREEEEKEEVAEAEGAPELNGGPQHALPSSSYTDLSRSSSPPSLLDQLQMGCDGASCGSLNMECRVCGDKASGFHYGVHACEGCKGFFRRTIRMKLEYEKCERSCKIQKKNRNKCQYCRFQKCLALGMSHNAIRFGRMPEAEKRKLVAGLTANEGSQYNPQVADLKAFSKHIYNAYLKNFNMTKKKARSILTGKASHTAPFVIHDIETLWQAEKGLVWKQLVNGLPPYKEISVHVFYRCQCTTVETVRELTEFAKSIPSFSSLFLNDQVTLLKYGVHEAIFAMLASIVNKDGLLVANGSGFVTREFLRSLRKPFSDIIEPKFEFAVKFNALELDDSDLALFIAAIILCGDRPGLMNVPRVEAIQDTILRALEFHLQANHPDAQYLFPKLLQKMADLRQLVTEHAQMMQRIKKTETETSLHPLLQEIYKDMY
Summary of the method: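 HEK293H PPARd-bla cells; 5 h preincubation 37 C/5% CO2; compound (DMSO) 37 C; LiveBLAzer B/G FRET substrate 2 h RT; fluorescence intensity.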

[3] = qHTS assay to identify small molecule antagonists of the peroxisome proliferator-activated receptor delta (PPARd) signaling pathway - cell viability counter screen (AID 743213); note: nearly all actives have a fitted effect of over 50% in size; note: potency is the fitted concentration of half-maximal effect
Summary of the method: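 HEK293H cells with the PPARd UAS-bla reporter, co-treated 17 h at 37 C with compounds and L165041 (300 nM final), were lysed with CellTiter-Glo. Luminescence indicated viable cell content.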

[4] = target: Peroxisome proliferator-activated receptor delta (Homo sapiens) (UniProt Q03181); test: qHTS assay to identify small molecule antagonists of the peroxisome proliferator-activated receptor delta (PPARd) signaling pathway (AID 743215; active = well fitted inhibition curve with a large enough effect in the signal ratio in the repeat runs, not every such curve was filed as active; the % refers to the signal ratio;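 note: cells stimulated with agonist L165041 at 300 nM final during compound exposure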; note: potency is the fitted concentration of half-maximal effect)
Summary of the method: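 PPARd UAS-bla HEK293H cells were pre-incubated 5 h at 37 C, then given test compounds in DMSO plus agonist L165041 (300 nM final). After 17 h at 37 C, beta-lactamase FRET substrate was added; fluorescence read after 2 h at room temperature.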

[5] = target: Bile acid receptor (Homo sapiens) (UniProt Q96RI1); test: qHTS assay to identify small molecule antagonists of the farnesoid-X-receptor (FXR) signaling pathway (AID 743217; active = well fitted inhibition curve with a large enough effect in the signal ratio in the repeat runs, not every such curve was filed as active; the % refers to the signal ratio; note: potency is the fitted concentration of half-maximal effect)
Sequence of Bile acid receptor (Homo sapiens) (Q96RI1 whole entry, looked up): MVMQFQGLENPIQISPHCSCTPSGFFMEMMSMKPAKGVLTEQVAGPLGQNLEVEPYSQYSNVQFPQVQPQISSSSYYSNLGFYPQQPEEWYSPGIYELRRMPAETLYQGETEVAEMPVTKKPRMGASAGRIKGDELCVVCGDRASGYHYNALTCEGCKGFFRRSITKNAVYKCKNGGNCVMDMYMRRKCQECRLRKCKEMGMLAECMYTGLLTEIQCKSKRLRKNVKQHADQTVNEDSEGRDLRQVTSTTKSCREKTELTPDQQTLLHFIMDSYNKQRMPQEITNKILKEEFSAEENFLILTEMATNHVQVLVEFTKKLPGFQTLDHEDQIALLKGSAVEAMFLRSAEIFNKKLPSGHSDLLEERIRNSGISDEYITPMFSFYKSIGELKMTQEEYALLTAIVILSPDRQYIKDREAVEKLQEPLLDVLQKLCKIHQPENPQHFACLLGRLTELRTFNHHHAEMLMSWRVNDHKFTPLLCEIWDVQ
Summary of the method: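 FXR-UAS-bla HEK 293T cells pre-incubated 5 h at 37 °C, then exposed to compounds with chenodeoxycholic acid (50 uM final) for 16 h at 37 °C. Beta-lactamase reporter read by LiveBLAzer B/G FRET substrate fluorescence after 2 h at room temperature.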

[6] = qHTS assay to identify small molecule agonists of the farnesoid-X-receptor (FXR) signaling pathway - cell viability counter screen (AID 743218); note: nearly all actives have a fitted effect of over 45% in size; note: potency is the fitted concentration of half-maximal effect
Summary of the method: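 FXR-UAS-bla HEK 293T cells, plated 5 h at 37 C, were exposed to compounds for 16 h at 37 C. CellTiter-Glo was then added to the same wells as the bla readout; luminescence read after 30 min at room temperature.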

[7] = target: Bile acid receptor (Homo sapiens) (UniProt Q96RI1); test: qHTS assay to identify small molecule agonists of the farnesoid-X-receptor (FXR) signaling pathway (AID 743220; active = well fitted activation curve with a large enough effect in the signal ratio in the repeat runs, not every such curve was filed as active; the % refers to the signal ratio)
Summary of the method: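 Beta-lactamase reporter under UAS control in GeneBLAzer FXR HEK 293T cells (5000/well) measured with LiveBLAzer FRET substrate after 2 h at room temperature. Compound exposure lasted 16 h at 37C.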

[8] = qHTS assay to identify small molecule antagonists of the farnesoid-X-receptor (FXR) signaling pathway - cell viability counter screen (AID 743221; active = well fitted cell-killing curve with a large enough effect in the repeat runs, not every such curve was filed as active; note: nearly all actives have a fitted effect of over 50% in size)
Summary of the method: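 Multiplexed counter screen: viability of FXR-bla HEK 293T cells under agonist stimulation by chenodeoxycholic acid (50 uM, final) and test compound for 16 h at 37 C, measured by CellTiter-Glo luminescence in the reporter wells.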

[9] = qHTS assay to identify small molecule agonists of the vitamin D receptor (VDR) signaling pathway - cell viability counter screen (AID 743224); note: nearly all actives have a fitted effect of over 50% in size; note: potency is the fitted concentration of half-maximal effect
Summary of the method: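 VDR-bla cells were preincubated 4 h at 37C/5% CO2, then exposed to compounds for 16 h. After the 2 h room-temperature bla FRET read, CellTiter-Glo was added to the same wells and luminescence read after 30 min.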

[10] = qHTS assay to identify small molecule antagonists of the vitamin D receptor (VDR) signaling pathway - cell viability counter screen (AID 743225); note: nearly all actives have a fitted effect of over 50% in size; note: potency is the fitted concentration of half-maximal effect
Summary of the method: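 HEK293T VDR-bla; cpd + 1a,25-(OH)2D3 3 nM final, 16 h 37C/5% CO2; B/G FRET substrate 2 h RT; then CellTiter-Glo 30 min RT, luminescence.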

[11] = qHTS assay to identify small molecule agonists of the NFkB signaling pathway (AID 1159509; active = well fitted curve in the direction sought with a large enough effect in the signal ratio in the repeat runs, not every such curve was filed as active; the % refers to the signal ratio; note: series mostly up to about 61 µM)
Summary of the method: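 ME-180 NFkB-bla, 2,000 cells/well, overnight plating; cpd pinned in DMSO, 5 h 37 C; B/G FRET substrate 1.5 h RT; ex 405, em 460/530 nm.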

[12] = qHTS assay to identify small molecule agonists of the endoplasmic reticulum stress response signaling pathway (AID 1159516; active = well fitted activation curve with a large enough effect in the signal ratio in the repeat runs, not every such curve was filed as active; the % refers to the signal ratio)
Summary of the method: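 CellSensor ESRE-bla HeLa cells, carrying a beta-lactamase reporter driven by the ER stress response element, were plated overnight and exposed to compounds for 5 hr at 37 C. Reporter activity was read as FRET substrate fluorescence after 2 hr at room temperature.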

[13] = qHTS assay to identify small molecule agonists of the endoplasmic reticulum stress response signaling pathway - cell viability counter screen (AID 1159517; calls by dose curve; note: nearly all actives have a fitted effect of over 50% in size; note: potency is the fitted concentration of half-maximal effect)
Summary of the method: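 HeLa cells carrying an ESRE-driven beta-lactamase reporter receive compound for 5 hr at 37 C. Cell viability is then gauged with CellTiter-Glo by luminescence, 30 min at room temperature.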

[14] = qHTS assay to identify small molecule antagonists of the retinoid-related orphan receptor gamma (ROR-gamma) signaling pathway - cell viability counter screen (AID 1159520); note: nearly all actives have a fitted effect of over 50% in size; note: potency is the fitted concentration of half-maximal effect
Summary of the method: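 Cytotoxicity was read from cellular ATP (CellTiter-Glo luminescence) after 16 hr at 37 C with 1 uM doxycycline induction. The inducer was added 2 hr after compound transfer to Tet-on ROR gamma CHO cells.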

[15] = target: Nuclear receptor ROR-gamma (Homo sapiens) (UniProt P51449); test: qHTS assay to identify small molecule antagonists of the retinoid-related orphan receptor gamma (ROR-gamma) signaling pathway (AID 1159521; note: nearly all actives have a fitted effect of over 50% in size; note: potency is the fitted concentration of half-maximal effect)
Summary of the method: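 Cells were plated, rested 4 h at 37 C, exposed to compounds for 2 h, then given 1 uM final doxycycline hyclate to induce RORγ expression. After 16 h, ONE-Glo luminescence from the ROR response element reporter was measured.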

[16] = qHTS assay to identify small molecule agonists of the AP-1 signaling pathway - cell viability counter screen (AID 1159525; calls by dose curve; note: nearly all actives have a fitted effect of over 55% in size; note: potency is the fitted concentration of half-maximal effect)
Summary of the method: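 Luminescent ATP readout (Cell Titer Glo, 30 min RT), normalised to DMSO and tetra n-octyl ammonium bromide controls. Cells were ME-180 AP-1-bla in 0.5% dialyzed FBS Opti-MEM, with a 5 h, 37 °C compound exposure.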

[17] = qHTS assay to identify small molecule agonists of the AP-1 signaling pathway (AID 1159526; calls by dose curve)
[18] = target: Vitamin D3 receptor (Homo sapiens) (UniProt P11473); test: qHTS assay to identify small molecule agonists of the vitamin D receptor (VDR) signaling pathway (AID 743222; calls by dose curve)
Sequence of Vitamin D3 receptor (Homo sapiens) (P11473 whole entry, looked up): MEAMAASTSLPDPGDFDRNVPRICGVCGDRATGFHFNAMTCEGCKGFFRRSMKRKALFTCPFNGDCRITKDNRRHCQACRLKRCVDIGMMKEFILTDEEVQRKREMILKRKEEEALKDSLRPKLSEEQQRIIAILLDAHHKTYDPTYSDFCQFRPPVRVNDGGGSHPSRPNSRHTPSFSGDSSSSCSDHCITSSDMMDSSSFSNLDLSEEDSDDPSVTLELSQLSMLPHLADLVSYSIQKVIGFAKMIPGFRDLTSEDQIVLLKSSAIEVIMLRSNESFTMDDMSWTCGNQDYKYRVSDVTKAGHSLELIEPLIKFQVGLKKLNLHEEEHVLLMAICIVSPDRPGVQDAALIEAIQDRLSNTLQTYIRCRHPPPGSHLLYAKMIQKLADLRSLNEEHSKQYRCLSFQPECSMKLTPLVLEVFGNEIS
Summary of the method: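 VDR-bla cells were plated 4 h at 37C/5% CO2, then exposed to compounds in DMSO for 16 h. After LiveBLAzer B/G FRET substrate addition and 2 h at room temperature, beta-lactamase reporter fluorescence was read.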

[19] = qHTS assay to identify small molecule agonists of the NFkB signaling pathway - cell viability counter screen (AID 1159515; calls by dose curve; note: series mostly up to about 61 µM; nearly all actives have a fitted effect of over 55% in size)
Summary of the method: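 NFkB-bla ME-180 cells, 2,000/well, were plated overnight at 37 C, 5% CO2, then exposed to compounds in DMSO for 5 hr. After the bla FRET read, CellTiter-Glo was added to the same wells; luminescence was read after 30 min at room temperature.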

[20] = target: Vitamin D3 receptor (Homo sapiens) (UniProt P11473); test: qHTS assay to identify small molecule antagonists of the vitamin D receptor (VDR) signaling pathway (AID 743223; active = well fitted inhibition curve with a large enough effect in the signal ratio in the repeat runs, not every such curve was filed as active; the % refers to the signal ratio; note: potency is the fitted concentration of half-maximal effect)
Summary of the method: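 Cells carrying a VDR-driven beta-lactamase reporter (VDR-bla) were co-treated with compound and 3 nM final 1alpha,25-dihydroxyvitamin D3 for 16 h at 37C; reporter activity was measured as FRET substrate fluorescence after 2 h at room temperature.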

Row | SMILES | Potency [1] | Potency [2] | Potency [3] | Potency [4] | Potency [5] | Potency [6] | Potency [7] | Potency [8] | Potency [9] | Potency [10] | Potency [11] | Potency [12] | Potency [13] | Potency [14] | Potency [15] | Potency [16] | Potency [17] | Potency [18] | Potency [19] | Potency [20]
1 | CC(CCC(=O)O)C(=O)O (stereo unspecified) | inactive | inactive | inactive | inactive | inactive | inactive | inactive | inactive | inactive | inactive | inactive | inactive | inactive | inactive | inactive | inactive | inactive |  |  | 
2 | C=CC(=O)OCC1CC2CC1C1CCC(COC(=O)C=C)C21 (stereo unspecified) | inactive |  |  |  |  | inactive |  |  |  |  | inactive |  |  |  | 54.5 µM (active) |  |  | inactive | inactive | 
3 | Cc1c(C)c2c(c(C)c1OC(=O)CCC(=O)OCCO)CC[C@@](C)(CCC[C@H](C)CCC[C@H](C)CCCC(C)C)O2 | 33.5 µM (active) | inactive |  |  |  |  | inactive |  | 26.6 µM (active) | 26.8 µM (active) | inactive |  |  | inactive |  | inactive |  |  | inactive | 
4 | CCC(C)(C)OC | inactive | inactive | inactive | inactive | inactive | inactive | inactive | inactive | inactive | inactive | inactive | inactive | inactive | inactive | inactive | inactive | inactive |  |  | 
5 | CC(C)(C)C(=O)C(=O)O | inactive | inactive | inactive | inactive | inactive | inactive | inactive |  | inactive | inactive | inactive |  |  | inactive |  |  | inactive | inactive | inactive | 
6 | CO[C@]1(NC(=O)CSC(F)F)C(=O)N2C(C(=O)O)=C(CSc3nnnn3CCO)CO[C@H]21 | inactive | inactive | inactive | inactive |  | inactive |  | inactive | inactive | inactive | inactive |  |  | inactive |  |  | inactive | inactive | inactive | inactive
7 | Cc1cc(C)c(N)cc1C | inactive | inactive | inactive | inactive | inactive | inactive | inactive | inactive | inactive |  | inactive | inactive | inactive | inactive | inactive | inactive | inactive | inactive |  | inactive
8 | COc1cc(C(=O)NC2CCN(C)CC2)ccc1Nc1ncc2c(n1)N(C1CCCC1)CC(F)(F)C(=O)N2C | 11.3 µM (active) | inactive | 7.11 µM (active) | 14.2 µM (active) | 22.5 µM (active) | 17.9 µM (active) |  |  | 15.9 µM (active) | 7.11 µM (active) | inactive | inactive | 50.4 µM (active) | 22.3 µM (active) | 15.8 µM (active) | 6.34 µM (active) | inactive | inactive |  | 6.34 µM (active)
9 | CN1C(=O)OC(C)(C)C1=O | inactive | inactive | inactive | inactive |  | inactive |  | inactive | inactive | inactive | inactive | inactive | inactive | inactive | inactive | inactive | inactive |  |  | 
10 | CN1CC(=O)N2[C@H](c3ccc4c(c3)OCO4)c3[nH]c4ccccc4c3C[C@@H]2C1=O | inactive | inactive | inactive | inactive |  | inactive |  | inactive | inactive | inactive | inactive | inactive | inactive | inactive | inactive | inactive | inactive | inactive |  | inactive
11 | Oc1cccc(Nc2ccccc2)c1 | inactive | inactive | inactive | inactive | inactive | inactive | inactive | inactive | inactive | inactive | inactive | inactive | inactive | inactive | inactive | inactive | inactive |  |  | 
